Data reported in PubChem BioAssay (NCATS).
Results filed as inconclusive are left out. Where a call stands in place of a potency, no number is given. Active and inactive are the calls of the source. Calls come from the whole dose curve; as a rule, active = well fitted curve in the direction sought with a large enough effect; inconclusive = small, poorly fitted or top-dose-only effect, or another doubt; inactive = no such curve, though single readings can be large; an effect the other way counts as inactive or inconclusive.

Experiments:
[1] = tested on: Zika virus NS2B-NS3 protease (unlinked complex); test: Primary screen GU Rhodamine qHTS for Zika virus inhibitors: Unlinked NS2B-NS3 protease assay (AID 1347159); note: nearly all actives have a fitted effect of over 60% in size; note: potency is the fitted concentration of half-maximal effect
Procedure, shortened: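 Percent inhibition came from the 15-min rise in Rhodamine110 fluorescence (1.5 microM substrate, ~15% conversion), normalized to no-inhibitor and no-enzyme wells and Hill-fitted. Unlinked protease, 25 nM, pH 8.0 Tris buffer; compounds up to 114 microM, 15-min preincubation.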

[2] = tested on: Zika virus NS2B-NS3 protease (linked construct); test: Primary screen NINDS Rhodamine qHTS for Zika virus inhibitors (AID 1347160); note: nearly all actives have a fitted effect of over 55% in size
Procedure, shortened: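 Rhodamine110-peptide cleavage (1.5 µM substrate) by 25 nM linked NS2B-NS3 enzyme at pH 8.0 (Tris, Tween 20), after 15 min RT preincubation with compounds; 15-min fluorescence change normalized to controls and Hill-fitted.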

[3] = tested on: Zika virus NS2B-NS3 protease; test: Primary screen GU AMC qHTS for Zika virus inhibitors (AID 1347154); note: nearly all actives have a fitted effect of over 70% in size
Procedure, shortened: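 Fluorogenic AMC-substrate cleavage by noncovalent NS2B-NS3 protease complex (25 nM, pH 8.0 Tris buffer with Tween 20) followed for 15 minutes at room temperature (~20% conversion). Percent inhibition from ex340/em450 signal change, fitted by 4-parameter Hill equation.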

[4] = target: Lysine-specific demethylase 5B (Homo sapiens) (UniProt Q9UGL1); test: Optimization screen for KDM5B Histone Demethylases FDH coupled qHTS against the LOPAC library (AID 1347166)
Procedure, shortened: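 KDM5BDeltaAP (200nM final) in 50mM HEPES pH 7.5, 0.01% Tween-20 was preincubated with compound for 10 min at room temperature. A substrate mix of 12.5uM H3K4Me3, 25uM a-ketoglutarate, ascorbate, Fe2+, NAD+ and formaldehyde dehydrogenase was then added. NADH fluorescence (340/450 nm) was read initially and after 30 min.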

Lysine-specific demethylase 5B (Homo sapiens), sequence (Q9UGL1 whole entry, looked up): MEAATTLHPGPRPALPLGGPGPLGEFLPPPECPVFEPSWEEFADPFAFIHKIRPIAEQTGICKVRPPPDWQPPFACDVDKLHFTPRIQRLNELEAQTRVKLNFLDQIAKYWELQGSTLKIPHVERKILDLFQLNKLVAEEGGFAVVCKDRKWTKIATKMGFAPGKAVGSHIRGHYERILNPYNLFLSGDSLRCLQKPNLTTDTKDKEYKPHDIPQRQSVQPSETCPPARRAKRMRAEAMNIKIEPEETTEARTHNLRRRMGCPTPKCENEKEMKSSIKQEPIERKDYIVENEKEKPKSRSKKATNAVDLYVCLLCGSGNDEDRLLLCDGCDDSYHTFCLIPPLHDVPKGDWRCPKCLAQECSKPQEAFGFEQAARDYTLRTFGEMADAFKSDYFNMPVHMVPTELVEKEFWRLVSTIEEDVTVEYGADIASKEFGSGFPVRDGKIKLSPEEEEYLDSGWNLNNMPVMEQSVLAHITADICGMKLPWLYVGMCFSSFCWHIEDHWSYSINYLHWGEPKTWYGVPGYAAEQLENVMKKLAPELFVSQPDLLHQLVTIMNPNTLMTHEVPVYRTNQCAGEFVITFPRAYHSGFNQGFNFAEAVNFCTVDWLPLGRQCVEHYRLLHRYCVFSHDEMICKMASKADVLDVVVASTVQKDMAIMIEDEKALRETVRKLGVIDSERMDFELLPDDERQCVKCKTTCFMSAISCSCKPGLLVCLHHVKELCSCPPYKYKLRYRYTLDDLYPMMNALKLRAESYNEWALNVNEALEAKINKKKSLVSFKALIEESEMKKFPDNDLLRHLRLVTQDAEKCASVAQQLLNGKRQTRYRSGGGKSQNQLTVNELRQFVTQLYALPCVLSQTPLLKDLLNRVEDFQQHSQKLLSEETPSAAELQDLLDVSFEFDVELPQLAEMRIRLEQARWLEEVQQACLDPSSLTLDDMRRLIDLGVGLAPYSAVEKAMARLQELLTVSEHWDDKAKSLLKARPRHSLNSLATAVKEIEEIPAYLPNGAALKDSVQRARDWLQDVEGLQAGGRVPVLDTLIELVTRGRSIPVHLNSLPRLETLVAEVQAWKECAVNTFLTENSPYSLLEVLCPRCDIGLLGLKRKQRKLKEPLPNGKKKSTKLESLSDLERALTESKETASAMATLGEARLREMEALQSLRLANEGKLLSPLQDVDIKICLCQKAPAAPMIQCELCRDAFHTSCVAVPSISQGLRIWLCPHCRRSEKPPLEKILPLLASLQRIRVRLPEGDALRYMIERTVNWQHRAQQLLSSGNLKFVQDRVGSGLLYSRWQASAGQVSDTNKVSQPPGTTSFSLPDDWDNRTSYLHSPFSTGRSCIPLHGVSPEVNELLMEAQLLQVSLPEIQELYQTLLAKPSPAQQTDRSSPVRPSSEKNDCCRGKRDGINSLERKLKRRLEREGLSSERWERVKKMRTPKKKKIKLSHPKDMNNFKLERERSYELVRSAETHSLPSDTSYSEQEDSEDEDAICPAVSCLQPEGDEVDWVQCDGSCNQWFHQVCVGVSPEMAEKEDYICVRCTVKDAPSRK

| Compound | Potency [1] | Potency [2] | Potency [3] | outcome [4] |
| --- | --- | --- | --- | --- |
| FC(F)c1nc2ccccc2n1-c1nc(N2CCOCC2)nc(N2CCOCC2)n1 | inactive | inactive | – | – |
| CCC[C@H]1C[C@H](C(=O)N[C@@H]([C@@H]2O[C@@H](SC)[C@@H](O)[C@@H](O)[C@@H]2O)[C@H](C)Cl)N(C)C1 | inactive | inactive | inactive | – |
| O=c1[nH]c(=O)n([C@H]2C[C@@H](O)[C@@H](CO)O2)cc1C=CBr | – | – | inactive | inactive |
| C[C@@H](Cc1cc2c(c(C(N)=O)c1)N(CCCO)CC2)NCCOc1ccccc1OCC(F)(F)F | inactive | inactive | – | – |
| Oc1cc(-c2nc(-c3ccccc3)[nH]c2-c2ccncc2)ccc1Cl | – | inactive | inactive | – |
| O=C(Nc1cc2cc[nH]c2cn1)c1ccccc1 | inactive | inactive | inactive | – |
| COc1ccc(S(=O)(=O)Nc2cccnc2Nc2ccc(O)cc2)cc1 | inactive | inactive | – | – |
| COc1ccc2cc([S+]([O-])Cc3ncc(C)c(OC)c3C)nc2c1 | – | – | inactive | inactive |
| CCN(CC)Cc1ccc2cc(COC(=O)Nc3ccc(C(=O)NO)cc3)ccc2c1 | inactive | inactive | inactive | – |
| CCOC(=O)[C@@H](N)Cc1ccc(-c2cc(O[C@H](c3ccc(Cl)cc3-n3ccc(C)n3)C(F)(F)F)nc(N)n2)cc1 | 44.7 µM (active) | – | – | – |
| Oc1ccc([C@@H]2Oc3ccc(O)cc3[C@@H]3CCC[C@@H]32)cc1 | – | inactive | inactive | – |
| CC(C)C[C@H](NC(=O)[C@@H](NC(=O)c1cccc(-c2ccccc2)n1)[C@@H](C)O)B(O)O | inactive | inactive | inactive | – |
| CC(C)n1cnc2c(NCCc3ccc(O)cc3)nc(-c3csc4ccccc34)nc21 | – | inactive | inactive | – |
| N#Cc1c(C2CCNCC2)cc(-c2c(O)cccc2OCC2CC2)nc1N | inactive | inactive | – | – |
| O=C(Nc1ccc(Oc2ccnc3[nH]ccc23)c(F)c1)c1cccn(-c2ccc(F)cc2)c1=O | inactive | inactive | inactive | – |
| CC(C)(N)c1ccc(-c2nc3ccccc3nc2-c2ccccc2)cc1 | inactive | inactive | – | – |
